Source: PubChem BioAssay (several laboratories)
CHOP inh: blocks CHOP induction under ER stress. CHO-K1 CHOP-promoter luciferase, tunicamycin-induced, 15-18 h. 220,000 tested, 3.8% active. inhibition, % at 10 µM;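 active = compounds that reduced the stress-induced luciferase reporter signal by more than about 70% of percent inhibition, limit read from the data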
CF NFkB inh: blocks PAF-induced NF-kB reporter in cystic fibrosis cells; KKLEB NF-kB-GFP reporter, GFP fluorescence overnight; inhibition, % at 5 µM; 360,000 tested, 0.86% active;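 active = at least 50% inhibition at 5 µM, scaled per plate between neutral and stimulator controls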;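 also: PAF is a Pseudomonas aeruginosa culture filtrate used as stimulus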
Peg3 prom inh: Peg3 promoter activity inhibition. HeLa PEG-Prom luciferase reporter, luminescence, overnight. inhibition, % at 20 µM. 360,000 tested, 1.7% active. AID 588405;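 active = inhibition of at least 50% at 20 µM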
MITF TRPM1 inh: reduces MITF-dependent TRPM1 promoter luciferase signal; inhibition, % at 12.5 µM; SK-MEL-5 TRPM1 promoter luciferase, 24 h; 330,000 tested, 0.83% active; AID 488899;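 active = mean inhibition across replicates of 60% or more, whatever share of single replicates reaches that level; inconclusive = some that reach 60%, reason not given; inactive = mean inhibition across replicates below 60%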
HIF-2a inh: inhibitors of HIF-2a | 786-0 RCC cells HIF-2a reporter, luciferase luminescence, overnight | inhibition, % at 18.8 µM | 360,000 tested, 0.72% active;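 active = inhibition of the luminescence signal of 40% or more relative to plate controls, in a single-dose primary screen at 18.75 µM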
KKLEB tox: reduces viability of KKLEB cystic fibrosis airway cells; AID 602141; 360,000 tested, 0.36% active; KKLEB CF airway cells viability, ATPlite luminescence, overnight; active compounds read low; cells stimulated with P. aeruginosa culture filtrate; activity change (cytotoxicity), % at 5 µM;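 active = corrected activity change at or below -50% at 5 µM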
Of the large screens only hits and unclear results are named; the others gave an inactive call. Hits are enriched below; roughly 4.3% of the tested compounds scored in any of these assays.

COc1ccc(NC(=O)CN(C)C(=O)/C=C/c2ccc(S(=O)(=O)N3CCCCCC3)cc2)cc1	Peg3 prom inh 52 (no result: CHOP inh)
CCN(CC(=O)Nc1ccc([N+](=O)[O-])cc1OC)c1ccccc1	none
CC(C)C(=O)NNC(=O)c1c(O)c2ccccc2[nH]c1=O	none
COc1cc(C(=O)N[C@H](C(=O)NC(C)C23CC4CC(CC(C4)C2)C3)C(C)C)cc(OC)c1OC (some centres not stated)	CHOP inh 75
COc1ccc(C)cc1NC(=O)CN1CCN(CC(=O)Nc2ccccc2F)CC1	CHOP inh 79
CSc1ncccc1C(=O)Nc1nc2c(C)cccc2s1	CHOP inh 86
CCOC(=O)N(C)C[C@H]1OCc2cnnn2CCCC(=O)N([C@H](C)CO)C[C@H]1C	none (no result: CHOP inh, MITF TRPM1 inh)
Cc1cccc(OCCCCc2c(C)n[nH]c2C)c1C	CHOP inh 95
Nc1ccc2ccc(O)cc2c1	none (no result: CHOP inh)
O=C1/C(=C\c2cccnc2)SC(=S)N1C1CCS(=O)(=O)C1 (configuration not stated)	CF NFkB inh 66
CC(C)Oc1ccc(S(=O)(=O)N2CCCCC2)cc1NC(=O)C1=NN(c2ccccc2)C(=O)CC1	none (no result: CHOP inh, MITF TRPM1 inh)
Cc1ccc(-c2csc(N3CCC(C(N)=O)CC3)n2)cc1	none (no result: CHOP inh)
Cc1cccc(S(=O)(=O)c2c(N)n(Cc3ccco3)c3nc4ccccc4nc23)c1	none
Cc1c(C(=O)N(C)C(C)c2ccccn2)oc2c(F)cccc12 (configuration not stated)	none (no result: CHOP inh)
CCOC(=O)c1c(NC(=S)NC(=O)c2ccc(Cn3cc(Cl)cn3)o2)sc2c1CCC(C)C2 (configuration not stated)	CHOP inh 77
CCOC(=O)C1=CC[C@H]2c3c(c4ccccc4n3C)C(=O)C1N2C(=O)OC(C)(C)C	none (no result: CHOP inh)
O=C(NCc1ccccc1CN1CCCC1)c1ccc(S(=O)(=O)Nc2ccccc2)cc1	none (no result: CHOP inh, MITF TRPM1 inh)
O=C(/C=C/c1ccc([N+](=O)[O-])s1)N1CCCCC1	MITF TRPM1 inh 89
CCn1c(=O)c(C(=O)CN2CCN(S(=O)(=O)c3ccccc3)CC2)c(N)n(Cc2ccccc2)c1=O	none
Oc1c(CN2CCN(c3ccccn3)CC2)cc(Cl)c2cccnc12	Peg3 prom inh 50, MITF TRPM1 inh 84 (no result: CHOP inh)
CS(=O)(=O)c1cccc(C(=O)N(CCc2ccccc2)Cc2cccs2)c1	none (no result: CHOP inh)
C[C@@H]1Cc2c(O)c(O)cc(O)c2C(=O)O1	none
CC(=O)Nc1cccc(-c2ccnc3c2CC(C(=O)NCc2ccc(N4CCN(C)CC4)cc2)O3)c1 (configuration not stated)	none (no result: CHOP inh, MITF TRPM1 inh)
C1=CCC(CN2CCNCC2)CC1 (configuration not stated)	none
O=c1oc2cc(O)c(Cl)cc2c2ccccc12	none
CCn1c([N+](=O)[O-])nc2c1c(=O)[nH]c(=O)n2C	none
CC[n+]1c(/C=C/N(C)c2ccccc2)n(-c2ccccc2)c2ccc(-c3nc4ccccc4s3)cc21	CF NFkB inh 92.1, Peg3 prom inh 112.2, MITF TRPM1 inh 90.5, HIF-2a inh 91.3, KKLEB tox -94.6 (no result: CHOP inh)
CCCOc1ccc(NC(=O)C2CC(=O)N/C(=N/N=C(\C)CCc3ccc4c(c3)OCO4)S2)cc1 (configuration not stated)	CHOP inh 78
CCOC(=O)c1ccccc1NC(=O)c1cccc(F)c1	CHOP inh 74.2
Cc1nnc(NC(=O)CC(NC(=O)C(F)(F)F)c2ccccc2)s1 (configuration not stated)	none
c1csc(CNc2ncnc3ccc(-c4ccc5c(c4)OCO5)cc23)c1	none (no result: CHOP inh)
Nc1cc(-c2ccc(Cl)cc2)nn1S(=O)(=O)c1cccc2nsnc12	CHOP inh 80.5
COc1ccccc1CNCC(O)(c1ccc(F)cc1)c1ccc(F)cc1	none (no result: CHOP inh)
Cc1ccc(S(=O)(=O)NC(=O)C2(C)CCN2C(=O)Cc2cccs2)cc1 (configuration not stated)	none (no result: CHOP inh, MITF TRPM1 inh)
CCN(CC)CCN1C(=O)c2cccc3cc(N)cc(c23)C1=O	Peg3 prom inh 51
O=C(Nc1nc2c(Cl)cccc2s1)c1ccc(Br)o1	none
COc1ccc2c(c1)cc(C)c1nnc(SCC(=O)N(C)c3nc(-c4ccccc4)cs3)n12	CHOP inh 94
c1ccc(CCSc2nccn2-c2ccccc2)cc1	none
CN1CCc2c(sc3c2C(=O)NC(c2cn(Cc4ccccc4)c4ccccc24)N3)C1 (configuration not stated)	CHOP inh 79
